Assay outcomes deposited in PubChem by National Center for Advancing Translational Sciences (NCATS).
Only some compounds are listed: those with a hit (about 2.8% of all), similar ones and a draw of the others.
POLK inh: qHTS for Inhibitors of Polymerase Kappa | hit rate 0.53% among 400,000 | purified Pol kappa, fluorescent DNA synthesis assay, 10 min | Potency, µM (titrated, usually from 107 µM), inactives show at the highest dose activity, negative = inhibition, most hits filed as inhibitors | DNA polymerase kappa (Homo sapiens), Q9UBT6; also: potency is read from the fitted curve at half-maximal effect; % is scaled to controls: 0 for no effect and ±100 for the full control effect
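50 nM final substrate added after 15 min RT preincubation of 10 nM Pol kappa with compound; fluorescence read at 0 and 10 min.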
Pol eta inh: qHTS for Inhibitors of Polymerase Eta; DNA polymerase eta (Homo sapiens), Q9Y253; recombinant Pol eta, fluorescent DNA replication assay; Potency, µM (series often up to 114 µM), for inactives: at the highest dose activity change, negative = inhibition, hits mostly inhibitors; hit rate 1.2% among 390,000; AID 588591, 2011; also: potency is read from the fitted curve at half-maximal effect; % is scaled to controls: 0 for no effect and ±100 for the full control effect
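Pol eta at 10 nM preincubated with compounds 15 min at room temperature; reaction started with fluorescent substrate (50 nM final) and read kinetically at 0 and 10 min.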
WRN helicase inh: qHTS for Inhibitors of WRN Helicase. Potency, µM (titrated, usually from 114 µM), for the others: top-dose activity change, negative = inhibition, hits mostly inhibitors. WRN helicase unwinding, fluorescent forked duplex, kinetic. hit rate 0.46% among 360,000. Bifunctional 3'-5' exonuclease/ATP-dependent helicase WRN (Homo sapiens), Q14191; also: potency is read from the fitted curve at half-maximal effect; % is scaled to controls: 0 for no effect and ±100 for the full control effect; nearly all actives have a fitted effect of over 55% in size
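WRN at 20 nM final preincubated with compound 15 min at room temperature; reaction started with 100 nM fluorophore/quencher forked duplex oligonucleotide and 2 mM ATP final. Unwinding followed kinetically by red fluorescence (ex 525, em 598 nm).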
POLI inh: qHTS for Inhibitors of Polymerase Iota; DNA polymerase iota (Homo sapiens), Q9UNA4; Pol iota fluorescent replication assay, 10 min; Potency, µM (doses to about 115 µM), without a hit: at the highest dose activity, negative = inhibition, hits mostly inhibitors; hit rate 1% among 390,000; AID 588590, 2011; also: potency is read from the fitted curve at half-maximal effect
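Fluorescent replication assay read twice, at 0 min and 10 min after adding 50 nM (final) substrate. Enzyme (10 nM) and compounds were first incubated 15 min at room temperature; enzyme-free buffer wells were negative controls.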
POLB inh: qHTS Assay for Inhibitors of DNA Polymerase Beta. P06746. AID 485314, 2010. Pol beta primer extension/strand displacement, fluorescence kinetic. hit rate 1.3% among 340,000. Potency, µM (highest dose often 114 µM), for the others: at the highest dose activity change, negative = inhibition, most hits filed as inhibitors; also: potency is read from the fitted curve at half-maximal effect; % is scaled to controls: 0 for no effect and ±100 for the full control effect
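Pol beta (10 nM) was preincubated with compound for 15 min at room temperature. The reaction was then started with 50 nM substrate and read immediately and after a further 10 min at room temperature.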
PI5P4K alpha inh: qHTS for Inhibitors of phosphatidylinositol 5-phosphate 4-kinase (PI5P4K). Phosphatidylinositol 5-phosphate 4-kinase type-2 alpha (Homo sapiens), P48426. PI5P4Kalpha enzyme, ADP-Glo luminescence, 60 min; hits give low values. max response, %. hit rate 1.2% among 330,000. AID 652105, 2013; active = max response of -50% or lower; inconclusive = between -30% and -50%; inactive = -30% or higher; also: value at the top dose of about 77 µM; % is scaled to controls: 0 for no effect and ±100 for the full control effect
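Quantitative HTS of the MLSMR library against PI5P4Kalpha with substrate. ATP added last at 5 microM final; room temperature, 60 minutes. Remaining ATP depleted, ADP converted and read as luminescence.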
Numbers without * were called inactive; ? = inconclusive; · = not tested or not shown; [ ] = dose if it differs, or a comment. Unless noted, calls follow the shape of the dose curve; as a rule, active = well fitted curve in the direction sought with a large enough effect; inconclusive = small, poorly fitted or top-dose-only effect, or another doubt; inactive = no such curve, though single readings can be large; an effect the other way counts as inactive or inconclusive.

SMILES	POLK inh	Pol eta inh	WRN helicase inh	POLI inh	POLB inh	PI5P4K alpha inh
COc1cc2nc(CCc3nc4cc(OC)c(OC)cc4[nH]3)[nH]c2cc1OC	3.2µM*	·	·	2.5µM*	·	·
Cn1nc(C(=O)N2CCN(c3ccc([N+](=O)[O-])cc3)CC2)c2c1-c1ccccc1S(=O)(=O)C2	6%	-21%	9%	8%	-1%	-1
Cc1ccc(C(=O)NCCN(C)C)c(C)c1	5%	-11%	4%	3%	-22%	0
Cc1cccc(-n2cnc3cc(C(=O)NCc4ccccc4Cl)ccc32)c1	-3%[60.1 µM]	-7%	·	-6%	18%	·
Cc1c(-n2cc(C(=O)c3cc(F)ccc3O)cc(C#N)c2=O)c(=O)n(-c2ccccc2)n1C	-2%	6%	-23%	74%	3%	1
O=C(COC(=O)c1ccc(S(=O)(=O)NCc2ccco2)cc1)NCCC1=CCCCC1	?	?	-7%	?	45µM*	-19
CCOc1ccc(N2CC(C(=O)NCCCc3ccccc3)CC2=O)cc1 (centres undefined)	-21%	-6%	-20%	2%	·	-1
Cc1ccc(S(=O)(=O)N2[C@@H](c3ccc(F)cc3)C(C(=O)O)=C[C@H]2CC2CCCC2)cc1	-5%	-4%	3%	-16%	·	0
CCOc1ccc(CCNC(=O)c2cn(C)c3ccc(S(=O)(=O)N4CCCCC4)cc3c2=O)cc1OCC	-5%	-13%	·	79µM*	?	·
NC(=O)c1ccc2c(=O)n3c(-c4cc(Cl)c(N)c(Cl)c4)csc3nc2c1	-2%	?	-35%	50µM*	?	-10
CC(C)c1ccc(OC(=O)c2cc(-c3ccccc3)on2)cc1	6%	-13%	·	22%	4%	·
CCCc1nn2c(=O)cc(COc3ccc(/C=C(\C#N)C(=O)Nc4ccccc4)cc3)nc2s1	-5%	-2%	·	-28%	?	·
Cc1noc(C)c1COC(=O)c1cccnc1Cl	-8%	-21%	-6%	122%	-17%	4
CSc1nc(=S)cc(C)[nH]1	6%	-2%	40µM*	?	2%	?
COc1cc2nc(Cl)nc(NC(C)C)c2cc1OC	-22%	·	·	13%	·	·
COc1ccc(S(=O)(=O)N2CCCCC2)cc1NC(=O)CN(Cc1ccco1)Cc1ccco1	-7%	-27%	-12%	10%	·	-24
CC1CCCCN1S(=O)(=O)c1ccc2c(c1)CCN2C(=O)C1CC1 (centres undefined)	-1%	-18%	-10%	-16%	-19%	-4
O=C(CSc1ccc2nnc(-c3cccc(F)c3)n2n1)NCc1ccco1	-39%	0%	-19%	?	79µM*	·
CCN(CC)CCCNC(=S)N(Cc1cccnc1)Cc1cc2cccc(C)c2[nH]c1=O	-2%	5%	20%	41%	1%	0
COc1cc(OC)cc(C(=O)Nc2ccc(Nc3ccccc3)cc2)c1	-2%	-8%	-4%	-2%	1%	-8
CC(=O)N1N=C(c2ccc(C)cc2)CC1c1ccco1 (centres undefined)	-2%	-17%	-5%	31%	31%	-3
CN(C)S(=O)(=O)c1ccc(C(=O)OCC(=O)c2csc(N3CCCCC3)n2)cc1	-37%	79µM*	1%[11.6 µM]	?	·	-28
Clc1cccc(Cl)c1C1Nc2cccc3cccc(c23)N1	-39%	-4%	-10%[57.1 µM]	35µM*	-59%	-1
Cc1ccc(/C=C/C(=O)Nc2nnc(SCc3ccc(C#N)cc3)s2)o1	?	?	?	40µM*	21%	-72*
CC(=O)Nc1ccc(NC(=O)CSc2cn(CC(=O)N3CCOCC3)c3ccccc23)cc1	1%	-5%	-6%	0%	100µM*	1
